# Assay results taken from PubChem BioAssay AID488789 (Broad Institute, 2010).
# Potency and affinity values are given separately. Results filed as inconclusive are left out. A call without a number means that no potency is given here. Calls of active or inactive are those of the source.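 How the source made its calls: active means samples whose fitted half-maximal inhibition concentration is no more than ten times the top valid dose tested; inconclusive means flat response between -70 and -30, or invalid curve fit; inactive means flat within 30 of zero, potency above limit, or signal rising.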
# Biological target: Trypsin (Sus scrofa) (UniProt P00761)
# Sequence (P00761 whole entry, looked up): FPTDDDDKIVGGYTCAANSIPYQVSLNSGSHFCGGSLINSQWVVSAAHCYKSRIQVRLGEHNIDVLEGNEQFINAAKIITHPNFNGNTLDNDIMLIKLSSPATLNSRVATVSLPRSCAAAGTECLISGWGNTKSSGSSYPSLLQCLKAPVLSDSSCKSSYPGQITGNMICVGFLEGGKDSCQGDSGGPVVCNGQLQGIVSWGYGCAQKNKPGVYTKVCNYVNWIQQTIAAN
# Assay: trypsin protease activity blockade – biochemical, quenched peptide fluorescence, cherry-pick, selectivity assay for Rce1 protease inhibitor project, dose response (AID 488789);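 further: more negative means stronger trypsin inhibition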
# Settings: porcine trypsin, quenched peptide cleavage fluorescence; series mostly up to 10 µM
row,Structure (SMILES),outcome
1,COc1ccccc1/C=C/C=N/NC(=O)CN1CCN(S(=O)(=O)c2ccc(C)cc2)CC1,inactive
2,NCCCn1c(C(=O)c2cc(Cl)c(N)c(Cl)c2)c2ccc(C(F)(F)F)cc2[n+]1[O-],inactive
3,C/C(Cl)=C\Cn1c(O)c(N=NC(N)=S)c2cc(Br)ccc21,inactive
4,Cc1cc(C)c2cc(C#N)c(NCCCNC(=O)CCC(=O)O)nc2c1,inactive
5,CC(=O)OC1CCC2(C)C(COc3ccc4ccc(=O)oc4c3)C(C)(O)CCC2C1(C)C (configuration not stated),inactive
6,O=C(Nc1cc(Cl)cc(Cl)c1)c1coc(=O)c(Br)c1,inactive
7,CC(C)CNC(=O)Nc1ccc(F)c(Cl)c1,inactive
8,N/C(Cc1ccc([N+](=O)[O-])cc1)=N\OC(=O)c1ccc2ccccc2c1,inactive
9,COc1ccc(/C=N/NC(=O)c2ccc(Cl)cc2)cc1COC(C)=O,inactive
10,CC(C)CNC(=O)COc1cccc(C(=O)NCc2ccccc2)c1,inactive
11,CCc1ccc(Nc2n[n+](-c3ccccc3)c(/C=C/c3ccccc3)s2)cc1,inactive
12,CCOC(=O)c1cc2c(=O)[nH]ccc2nc1C,inactive
13,N#CC(C#N)=C1NC(N)=C(C#N)C(c2ccccc2)=C1C#N,inactive
14,CCc1cc(=O)oc2cc(OCC(=O)N3CCC(C(=O)O)CC3)ccc12,inactive
15,CS(=O)(=O)Cc1ccc(C(=O)N(CCc2ccccc2)Cc2ccccc2)cc1,inactive
16,O=c1c(-c2ccccc2)c(O)c2ccccc2n1-c1ccccc1,inactive
17,CC1CCN(C(=O)C2CCN(S(=O)(=O)c3ccc(-n4cnnn4)cc3)CC2)CC1,inactive
18,CN(C)CCCN(C(=O)c1cc(-c2cccs2)nc2ccccc12)c1nc2ccc(F)cc2s1,inactive
19,O=C(c1cn(-c2ccccc2)nc1-c1cccs1)N1CCN(c2ccccn2)CC1,inactive

row,Structure (SMILES),outcome
1,Nc1nc2c(ncn2COC(CO)CO)c(=O)[nH]1,inactive
2,COc1ccc(-c2cn3ccccc3n2)cc1[N+](=O)[O-],inactive
3,COc1ccc([N+](=O)[O-])cc1CSc1ccccn1,inactive
4,Cc1ccc(C(=O)c2c3ccccc3[n+]([O-])n2CCO)cc1,inactive
5,Cc1cccc(-c2nnc(SCc3ccc(C#N)cc3)n2Cc2ccco2)c1,inactive
6,Cc1cc(C)n2nc(CC(=O)NNC(=O)c3ccc(N(C)C)cc3)nc2n1,inactive
7,O=C(c1cnc2n(c1=O)CCS2)N1CCN(C(c2ccccc2)c2ccc(Cl)cc2)CC1 (configuration not stated),inactive
8,CCOc1ccc(-n2c(SCc3ccc([N+](=O)[O-])cc3)nnc2-c2ccc(OC)cc2)cc1,inactive
9,CN1CCN(CCCNC(=O)c2cc3c(-c4ccc(Cl)cc4)nn(C)c3s2)CC1,inactive
10,Cc1ccc(C(=O)c2c3ccc(C(F)(F)F)cc3[n+]([O-])n2CCCC(N)=O)cc1,inactive
11,Cc1cccc(NC(=O)C2(c3ccc([N+](=O)[O-])cc3)CCCC2)c1,inactive
12,CCC1CCCCN1C(=O)NC(=O)c1ccccc1 (configuration not stated),inactive
13,Cc1ccc(-c2c(C(=O)N/N=C/c3cccc(Cl)c3)nnn2-c2nonc2N)cc1,inactive
14,CCSc1nc2c(c(=O)[nH]1)C(c1ccccn1)C1=C(CC(C)(C)CC1=O)N2 (configuration not stated),inactive
15,COc1cc2c(cc1OC)C(C)N(C(=O)CCNC(=O)c1ccccc1)CC2 (configuration not stated),inactive
16,CCCCCc1ccc(OCCOCCn2c[n+](C)c3ccccc32)c(CCCCC)c1,inactive
17,O=C(C1=C[C@@H](C2CC2)C[C@@H](OCc2ccc(CO)cc2)O1)N1CCN(Cc2ccccc2)CC1,inactive
18,CN1C(=O)/C(=C/c2cccc(Cl)c2)Sc2ccc(C(=O)N3CCOCC3)cc21,inactive
